Experimental findings from PubChem BioAssay (NCATS) are described below.

Unmarked numbers belong to inactive results. Results filed as inconclusive are left out. Calls of active or inactive are those of the source. Unless noted, the call rests on the fitted dose curve; in most records, active means well fitted curve in either direction with a large enough effect (not every such curve was filed as active); inconclusive means small, poorly fitted or top-dose-only effect, or another doubt; inactive means flat fitted curve, though single readings scatter. Some results are limits rather than exact numbers.

Assay [1] in a line: AP1 Signaling Pathway (AID 357).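 Further: ME-180 reporter cells stimulated with EGF at its EC50 level; on the % scale 0 is the no-effect control and ±100 the full control effect.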 The following applies: ME-180 AP-1-bla reporter, EGF-induced, beta-lactamase ratio, 5 h; at 17.2 µM (top of the series) unless noted. In a few lines:
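In this screen, ME-180 cells in Opti-MEM with 0.5% dialyzed FBS received EC50 EGF and compound titrations for 5 h. AP-1 reporter beta-lactamase was detected via CCF4 ratio, giving AC50 for positive and negative modulators.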

Assay [2] can be described thus: NFAT Signaling Pathway (AID 444).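 Further: carbachol stimulus at about its EC50 of 1 µM final; on the % scale 0 is the no-effect control and ±100 the full control effect.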 The following applies: Jurkat NFAT-bla M1, carbachol, beta-lactamase ratio, 5 h; at 17.2 µM (top of the series) unless noted. Summed up:
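Jurkat cells carrying an NFAT-driven β-lactamase reporter and co-transfected muscarinic M1 receptor were treated with compound plus carbachol (1 uM final, an EC50 level) for 5 h at 37 °C. CCF4 loading followed for 1 h at RT; 460/530 nm ratio gave %activity.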

Assay [3] can be described thus: Stat Signaling Pathway (AID 446).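 Further: ME-180 cervical cancer cells given 40 pM IL-6 alongside compound; SIE-controlled beta-lactamase reporter measured as 460/530 nm FRET emission ratio; on the % scale 0 is the no-effect control and ±100 the full control effect.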 The following applies: ME-180 SIE beta-lactamase reporter, IL-6 stimulated, 5 h; at 17.2 µM (top of the series) unless noted. Summed up: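 IL-6/STAT signaling read in ME-180 cells via an SIE beta-lactamase reporter. Stimulus was 40 pM IL-6 (its AC50) for 5 hrs, so both activation and inhibition register.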
Assay [4] addresses Glucocorticoid receptor (Homo sapiens) (UniProt P04150). Kind of assay: GR-GFP Redistribution (AID 450;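 active means compounds whose dose series gives a full or clear partial fitted curve of increased nuclear translocation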; further: potency means the concentration at half of the fitted maximal effect).
In assay [5] the target is Mitogen-activated protein kinase 10 (Mus musculus) (UniProt Q61831). Kind of assay: JNK3 AlphaScreen Assay (AID 530).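 Further: kinase came from lysate of stimulated human HepG2 cells; signal reports phosphorylation of biotinylated GST-cJun 1-79 at Ser73 with 10 µM ATP; on the % scale 0 is the no-effect control and ±100 the full control effect.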 In a few lines: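 Inhibitors reduce antibody binding to phosphorylated biotin-cJun, lowering AlphaScreen luminescence. Lysates from HepG2 cells pre-activated by IL-1beta plus TNF-alpha supplied JNK3; compounds were titrated.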
For assay [6], the target named is 3',5'-cyclic-AMP phosphodiesterase 4B (Homo sapiens) (UniProt Q07343). Briefly: qHTS Assay for Inhibitors of PDE-IV (AID 607; active means well fitted activation curve with a large enough effect in the main read-out, with a control signal flat, not every such curve was filed as active; further: % of control where 0% means no effect). In a few lines:
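Live HEK293 cells with a modified cyclic nucleotide-gated (CNG) channel report intracellular cAMP via membrane-potential dye fluorescence (ex 535/em 590 nm). Endogenous PDE-IV was targeted. Compounds were tested at up to 22.9 uM final; RO 20-1724 100 uM served as control.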
In general terms: In qHTS, concentration-response curves come from the screen itself.

Assay [7] concerns the target Glucocorticoid receptor (Homo sapiens) (UniProt P04150). Briefly: GR-EFC Redistribution (AID 451; calls by dose curve; further: potency means the concentration at half of the fitted maximal effect). The following applies: CHO-K1 GR-EFC translocation, beta-gal luminescence, 2 h. In a few lines:
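CHO-K1 cells stably expressing nuclear-localized β-gal enzyme acceptor and GR fused C-terminally to the enzyme donor fragment; ligand-driven nuclear translocation restores β-gal by complementation. Compounds titrated up to 46 uM final, 2 h at 37 °C; luminescence read.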

Assay [8] concerns the target Guanine nucleotide-binding protein G(i) subunit alpha-1 (Homo sapiens) (UniProt P63096). Kind of assay: qHTS Assay for Inhibitors of RGS12 GoLoco Motif Activity (Green Fluorophore) (AID 879; active means well fitted curve in the direction sought with a large enough effect; an effect the other way counts as inactive or inconclusive;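 further: 0% = labeled peptide with Gαi1 and full inhibition = labeled peptide alone without protein; negative values mean loss of peptide binding seen as reduced polarization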). Summed up:
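Fluorescence polarization assay: 50 nM Gαi1 with 10 nM FITC-labeled RGS12 GoLoco peptide in 10 mM Tris pH 7.5, 150 mM NaCl, 0.1 mM GDP, 0.05% NP40, 10 min at room temperature with compound.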

Assay [9] can be described thus: qHTS Assay for Identification of Small Molecule Antagonists for NFkB Signaling Pathway (AID 895; active means well fitted inhibition curve with a large enough effect in the signal ratio, with a control signal flat, not every such curve was filed as active; the % refers to the signal ratio; further: potency means the concentration at half of the fitted maximal effect). In a few lines: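 NFkB-bla ME-180 cervical carcinoma cells with beta-lactamase reporter under NFkB response element; compounds added, then TNF alpha at 10 pM final (EC50), 5 h at 37 C. LiveBLAzer substrate 2 h, room temperature; emission 460/530 nm at 405 nm excitation.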

Assay [10] in a line: qHTS Assay for Identification of Small Molecule Agonists for Thrombopoietin (TPO) Signaling Pathway (AID 917; active means well fitted curve in the direction sought with a large enough effect; an effect the other way counts as inactive or inconclusive; further: potency means the concentration at half of the fitted maximal effect). Summed up: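 Murine Ba/F3 cells expressing human TPO receptor and GPIIb-promoter luciferase, IL-3-starved overnight, given compound plus TPO at 26 pM (EC50). After 24 h at 37 C, 5% CO2, luminescence read.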
Assay [11] concerns the target Muscarinic acetylcholine receptor M1 (Rattus norvegicus) (UniProt P08482). Briefly: qHTS Assay for Antagonists of Acetylcholine Muscarinic M1 Receptor: Measurement of IP-One Response (AID 944; active means well fitted curve in the direction sought with a large enough effect; an effect the other way counts as inactive or inconclusive; further: nearly all actives have a fitted effect of over 75% in size). In a few lines: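 M1-CHO (rat), 2000 cells/well, overnight recovery; cpd 10 min; carbachol EC80 (200 nM), 30 min, HEPES buffer + 50 mM LiCl pH 7.4; IP-One HTRF, Ex 337, Em 620/665 nm.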

The target in assay [12] is Pyruvate kinase (Leishmania mexicana) (UniProt Q27686). Kind of assay: qHTS Validation Assay for Inhibitors of Leishmania Mexicana Pyruvate Kinase (AID 945; active means well fitted curve in the direction sought with a large enough effect; an effect the other way counts as inactive or inconclusive;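 further: 0% = DMSO only neutral control wells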). Summed up:
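Read-out: luminescence from PKLight stop/detection reagent, data normalized to DMSO. Reaction: 0.2 nM E451W LmPYK, 0.5 mM PEP, 0.1 mM ADP, pH 7.2, 1 h room temperature.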

Assay [13] has as its target Pyruvate kinase PKM (Homo sapiens) (UniProt P14618). Briefly: qHTS Assay for Activators of Human Muscle Pyruvate Kinase (AID 954; active means well fitted curve in the direction sought with a large enough effect, not every such curve was filed as active;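 further: 0% = uninhibited enzyme and -100% = no enzyme or full thiadiazolimine inhibition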). In a few lines:
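Enzyme was run at intermediate activity so both inhibitors and activators could be detected. ATP formed from ADP and PEP by 0.1 nM human PKM2 during a 1 h room-temperature incubation was quantified by coupled luciferase luminescence.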

Assay [14] has as its target Alpha-galactosidase A (Homo sapiens) (UniProt P06280). Kind of assay: Counterscreen for Glucocerebrosidase Inhibitors: qHTS Assay for Human alpha-Galactosidase at pH 4.5 (AID 992; active means well fitted curve in the direction sought with a large enough effect; an effect the other way counts as inactive or inconclusive; further: 0% is about no effect). In a few lines: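 Read-out is 4-methylumbelliferone fluorescence (365 nm excitation, 440 nm emission) after a pH 10 NaOH/glycine stop. Reactions held 2 nM enzyme and 80 uM substrate at pH 4.5 for 20 min at room temperature.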

In assay [15] the target is alpha-glucosidase (Oryza sativa, rice) (UniProt Q653V4). Kind of assay: Counterscreen for Glucocerebrosidase Inhibitors: qHTS Assay for Rice alpha-Glucosidase at pH 5.0 (AID 997; active means well fitted curve in the direction sought with a large enough effect; an effect the other way counts as inactive or inconclusive;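 further: 0% = full activity with enzyme and -100% = basal without enzyme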). Summed up: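 Rice alpha-glucosidase (4 nM final) with 400 uM 4-methylumbelliferyl-alpha-D-glucopyranoside in citrate buffer pH 5.0, 20 min at room temperature, stopped at pH 10; fluorescence 365/440 nm, compounds 0.7 nM–77 uM, AC50 from Hill fits.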
(In general: Counterscreens check selectivity or assay interference.)

The target in assay [16] is Cytochrome P450 3A4 (Homo sapiens) (UniProt P08684). Briefly: qHTS Assay for Activators of Cytochrome P450 3A4 (AID 885; active means well fitted curve in the direction sought with a large enough effect; an effect the other way counts as inactive or inconclusive; further: nearly all actives have a fitted effect of over 65% in size). Summed up:
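Quantitative HTS format: compounds preincubated with 20nM human CYP3A4 and Luciferin-PPXE substrate at KM, reaction started by NADPH regeneration, stopped after 60 min, luciferase luminescence read 20 min later.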

The nature of assay [17]: qHTS Assay for Identification of Small Molecule Agonists for Hypoxia Response Element Signaling Pathway (AID 914; active means well fitted activation curve with a large enough effect in the signal ratio, with a control signal flat, not every such curve was filed as active; the % refers to the signal ratio; further: potency means the concentration at half of the fitted maximal effect). Particulars: ME-180 (cervical carcinoma) HRE-bla reporter, beta-lactamase ratio, CoCl2, 17 h; activation: hits give high values. Summed up: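 qHTS titration; ME-180 HRE-bla cells; EC50 CoCl2 co-treatment, 17 h at 37 degrees Celsius; CCF4 dye, ex 405nm, em 460nm and 530nm; %Activity from ratio; AC50.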

Guanine nucleotide-binding protein G(i) subunit alpha-1 (Homo sapiens), sequence (P63096 whole entry, looked up): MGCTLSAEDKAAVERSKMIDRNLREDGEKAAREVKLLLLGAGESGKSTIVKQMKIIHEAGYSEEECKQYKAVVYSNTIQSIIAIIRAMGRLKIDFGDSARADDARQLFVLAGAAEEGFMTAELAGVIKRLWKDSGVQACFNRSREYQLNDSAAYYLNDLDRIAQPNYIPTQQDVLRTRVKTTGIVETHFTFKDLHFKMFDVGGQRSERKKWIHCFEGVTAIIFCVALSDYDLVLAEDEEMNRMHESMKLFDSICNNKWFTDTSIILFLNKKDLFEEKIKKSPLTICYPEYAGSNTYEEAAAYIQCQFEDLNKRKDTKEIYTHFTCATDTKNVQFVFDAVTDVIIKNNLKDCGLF
3',5'-cyclic-AMP phosphodiesterase 4B (Homo sapiens), sequence (Q07343 whole entry, looked up): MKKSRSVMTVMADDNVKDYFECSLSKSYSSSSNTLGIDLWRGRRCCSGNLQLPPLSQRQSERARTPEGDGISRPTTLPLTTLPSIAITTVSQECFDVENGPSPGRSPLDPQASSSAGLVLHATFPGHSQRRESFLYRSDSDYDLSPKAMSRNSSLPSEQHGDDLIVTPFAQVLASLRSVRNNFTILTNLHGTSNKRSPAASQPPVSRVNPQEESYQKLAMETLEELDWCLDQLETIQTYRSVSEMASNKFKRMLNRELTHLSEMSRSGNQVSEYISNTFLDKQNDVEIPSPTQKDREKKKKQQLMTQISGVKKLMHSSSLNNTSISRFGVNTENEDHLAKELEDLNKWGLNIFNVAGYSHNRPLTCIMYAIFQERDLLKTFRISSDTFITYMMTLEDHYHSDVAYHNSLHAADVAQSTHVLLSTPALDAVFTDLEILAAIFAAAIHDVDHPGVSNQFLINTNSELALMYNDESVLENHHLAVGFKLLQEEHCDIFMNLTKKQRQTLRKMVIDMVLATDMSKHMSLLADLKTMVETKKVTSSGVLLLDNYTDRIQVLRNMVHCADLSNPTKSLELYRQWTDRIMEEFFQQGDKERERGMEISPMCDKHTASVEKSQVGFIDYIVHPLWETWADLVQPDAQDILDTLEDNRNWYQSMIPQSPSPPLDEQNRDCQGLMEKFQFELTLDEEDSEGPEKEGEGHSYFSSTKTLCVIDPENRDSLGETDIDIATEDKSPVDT
Glucocorticoid receptor (Homo sapiens), sequence (P04150 whole entry, looked up, the tested form may be a part): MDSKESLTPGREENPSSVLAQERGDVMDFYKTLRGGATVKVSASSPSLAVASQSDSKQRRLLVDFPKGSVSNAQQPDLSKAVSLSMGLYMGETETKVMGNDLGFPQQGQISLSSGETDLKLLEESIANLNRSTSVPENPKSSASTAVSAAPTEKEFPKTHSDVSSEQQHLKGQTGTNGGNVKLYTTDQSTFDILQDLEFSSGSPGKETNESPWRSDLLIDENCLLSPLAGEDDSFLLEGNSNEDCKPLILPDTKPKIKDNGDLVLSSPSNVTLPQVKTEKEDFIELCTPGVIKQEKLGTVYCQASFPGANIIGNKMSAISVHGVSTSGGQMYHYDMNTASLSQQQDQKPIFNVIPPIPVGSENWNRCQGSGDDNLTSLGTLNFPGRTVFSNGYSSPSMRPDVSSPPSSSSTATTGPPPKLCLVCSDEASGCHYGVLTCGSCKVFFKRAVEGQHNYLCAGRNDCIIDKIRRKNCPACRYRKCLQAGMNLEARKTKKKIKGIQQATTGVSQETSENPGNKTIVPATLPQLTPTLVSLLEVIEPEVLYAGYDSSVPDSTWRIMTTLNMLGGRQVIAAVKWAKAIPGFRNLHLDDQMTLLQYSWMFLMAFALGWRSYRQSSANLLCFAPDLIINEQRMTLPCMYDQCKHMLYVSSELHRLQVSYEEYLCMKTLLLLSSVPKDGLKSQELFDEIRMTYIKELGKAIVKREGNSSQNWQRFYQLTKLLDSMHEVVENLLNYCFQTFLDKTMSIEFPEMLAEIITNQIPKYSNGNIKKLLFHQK
Alpha-galactosidase A (Homo sapiens), sequence (P06280 whole entry, looked up): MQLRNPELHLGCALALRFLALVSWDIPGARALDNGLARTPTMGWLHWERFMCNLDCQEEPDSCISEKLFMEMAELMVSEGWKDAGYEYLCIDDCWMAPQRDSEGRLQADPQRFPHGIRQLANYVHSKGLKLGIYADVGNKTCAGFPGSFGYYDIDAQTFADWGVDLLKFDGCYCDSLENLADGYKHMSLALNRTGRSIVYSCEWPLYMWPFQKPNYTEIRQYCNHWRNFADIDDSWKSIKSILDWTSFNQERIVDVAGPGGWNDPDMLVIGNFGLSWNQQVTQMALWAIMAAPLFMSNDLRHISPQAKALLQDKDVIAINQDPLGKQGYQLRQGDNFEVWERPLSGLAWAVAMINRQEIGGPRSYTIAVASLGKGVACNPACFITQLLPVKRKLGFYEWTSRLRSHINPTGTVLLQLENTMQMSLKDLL
Muscarinic acetylcholine receptor M1 (Rattus norvegicus), sequence (P08482 whole entry, looked up): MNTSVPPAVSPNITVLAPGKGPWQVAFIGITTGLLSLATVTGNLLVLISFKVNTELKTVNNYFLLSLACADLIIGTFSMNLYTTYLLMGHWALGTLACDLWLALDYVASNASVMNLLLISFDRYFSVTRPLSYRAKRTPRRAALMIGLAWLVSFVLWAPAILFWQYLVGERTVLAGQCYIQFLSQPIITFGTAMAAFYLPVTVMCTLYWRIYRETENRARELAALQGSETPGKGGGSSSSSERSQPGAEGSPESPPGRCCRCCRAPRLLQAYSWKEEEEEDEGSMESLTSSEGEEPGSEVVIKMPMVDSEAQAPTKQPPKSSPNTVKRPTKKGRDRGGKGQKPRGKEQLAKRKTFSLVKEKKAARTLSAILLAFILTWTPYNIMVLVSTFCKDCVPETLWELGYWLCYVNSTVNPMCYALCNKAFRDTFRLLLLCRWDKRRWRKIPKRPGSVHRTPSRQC
Pyruvate kinase (Leishmania mexicana), sequence (Q27686 2-499 E452W): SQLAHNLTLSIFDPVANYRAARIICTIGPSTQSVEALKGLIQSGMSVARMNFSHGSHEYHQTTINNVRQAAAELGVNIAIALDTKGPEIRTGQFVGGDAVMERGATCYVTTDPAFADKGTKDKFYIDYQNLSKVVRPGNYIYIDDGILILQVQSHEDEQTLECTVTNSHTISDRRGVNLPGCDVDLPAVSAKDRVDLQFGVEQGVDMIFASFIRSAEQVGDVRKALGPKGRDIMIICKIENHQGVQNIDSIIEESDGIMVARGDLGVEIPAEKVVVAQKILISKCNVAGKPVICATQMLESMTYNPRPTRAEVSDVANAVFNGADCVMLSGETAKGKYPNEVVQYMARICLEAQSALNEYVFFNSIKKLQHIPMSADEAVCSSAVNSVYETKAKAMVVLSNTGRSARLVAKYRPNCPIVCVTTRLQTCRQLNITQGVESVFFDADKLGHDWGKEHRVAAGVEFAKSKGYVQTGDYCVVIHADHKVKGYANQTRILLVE
Pyruvate kinase PKM (Homo sapiens), sequence (P14618 whole entry, looked up): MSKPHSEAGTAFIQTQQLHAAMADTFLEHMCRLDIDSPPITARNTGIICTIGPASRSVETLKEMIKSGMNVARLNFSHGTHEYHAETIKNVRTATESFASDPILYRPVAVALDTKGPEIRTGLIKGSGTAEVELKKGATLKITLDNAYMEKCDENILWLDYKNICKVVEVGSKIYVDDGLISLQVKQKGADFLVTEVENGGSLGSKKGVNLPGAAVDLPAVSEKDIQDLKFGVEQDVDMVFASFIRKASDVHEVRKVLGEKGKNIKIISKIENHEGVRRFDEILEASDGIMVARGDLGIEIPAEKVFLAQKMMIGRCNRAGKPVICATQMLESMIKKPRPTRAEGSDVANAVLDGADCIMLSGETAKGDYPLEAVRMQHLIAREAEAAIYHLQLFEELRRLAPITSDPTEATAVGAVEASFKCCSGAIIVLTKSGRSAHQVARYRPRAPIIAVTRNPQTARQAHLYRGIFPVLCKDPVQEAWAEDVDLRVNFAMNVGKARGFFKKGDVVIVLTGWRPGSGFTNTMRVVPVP
Cytochrome P450 3A4 (Homo sapiens), sequence (P08684 whole entry, looked up): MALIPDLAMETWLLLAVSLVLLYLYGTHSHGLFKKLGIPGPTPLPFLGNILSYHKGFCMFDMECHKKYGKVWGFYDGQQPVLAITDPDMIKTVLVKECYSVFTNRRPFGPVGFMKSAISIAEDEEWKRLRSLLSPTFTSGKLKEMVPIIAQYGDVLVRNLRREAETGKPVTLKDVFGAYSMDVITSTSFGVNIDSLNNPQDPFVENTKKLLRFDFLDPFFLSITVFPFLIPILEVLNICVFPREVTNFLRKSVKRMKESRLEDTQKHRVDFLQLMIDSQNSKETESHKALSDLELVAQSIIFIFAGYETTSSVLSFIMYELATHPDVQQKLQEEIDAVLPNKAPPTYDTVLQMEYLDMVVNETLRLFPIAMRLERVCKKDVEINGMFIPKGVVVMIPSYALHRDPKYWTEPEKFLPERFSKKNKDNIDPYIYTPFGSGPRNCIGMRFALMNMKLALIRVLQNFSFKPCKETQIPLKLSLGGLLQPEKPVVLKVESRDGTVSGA

For `O=C(O)c1cc(Cl)cc(Cc2cc(Cl)cc(C(=O)O)c2O)c1O`, the activity change, negative = inhibition was 10.2% [at 7.69 µM] in assay [1], 10.6% [at 7.69 µM] in [2] and 4.28% [at 11.4 µM] in [5]. Moreover, in [3], the activity, negative = inhibition was -2.39% [at 7.69 µM]. For the same compound, the Potency in assay [4] was greater than 46 µM. In assay [6], the Potency entry was “inactive”.

Turning to `COc1cc(C)cc2c(-c3c(O)cc(O)c4c3C[C@H](C)N[C@@H]4C)cc(-c3cc(-c4c(O)cc(O)c5c4C[C@H](C)N[C@@H]5C)c4cc(C)cc(OC)c4c3O)c(O)c12`, the activity change, negative = inhibition was 6.28% [at 7.69 µM] in [1], 9.14% [at 7.69 µM] in assay [2] and -9.73% [at 11.4 µM] in assay [5]. Besides, in [3], the activity, negative = inhibition was 5.82% [at 7.69 µM]. Also, the Potency in [4] is greater than 46 µM. The Potency result in assay [6] is “inactive”.

Regarding `COc1cc(/C=N/n2c(C)nnc2C)cc(OC)c1OC`, the values for the activity change, negative = inhibition in [1] and in [2] were -12.3% and 10.5%, respectively. Moreover, in assay [3], the activity, negative = inhibition was -4.5%. Also, the Potency in [4] is greater than 20.6 µM.

In the case of `OC[C@@H]1O[C@@H](n2cnc3c(Nc4ccccc4)ncnc32)[C@@H](O)[C@H]1O`, the activity change, negative = inhibition was 7.84% [at 38 µM] in assay [1] and 0.0847% [at 38 µM] in assay [2]. Besides, the activity, negative = inhibition in [3] was -14.3% [at 38 µM]. Also, the Potency is greater than 46 µM in assay [4], greater than 46 µM in [7], 2.24 µM (active) in assay [9] and 3.98 µM (active) in assay [10]. Also, the Potency result in assay [5], in [6], in assay [11] and in assay [12] was “inactive” throughout. The result in assay [8], in assay [13], in assay [14] and in assay [15] was inactive.

With `O=C(C[N+]12CN3CN(CN(C3)C1)C2)c1ccc(-c2ccccc2)cc1`, the activity change, negative = inhibition was 8.23% [at 7.69 µM] in assay [1], -2.51% [at 7.69 µM] in assay [2] and -2.86% [at 11.4 µM] in assay [5]. Besides, the activity, negative = inhibition in [3] was 0.439% [at 7.69 µM]. Moreover, the Potency in assay [4] is greater than 46 µM; in assay [7], greater than 9.22 µM. In assay [16], the activity change, positive = activation was -51.5% [at 11.4 µM].

For the compound `COc1ccc(-n2c(=O)c(CCc3ccccc3)nc3cnc(N4CCNCC4)nc32)cc1`, the results for the activity change, negative = inhibition in [1] and in assay [2] were 4.61% [at 7.69 µM] and 7.43% [at 7.69 µM], respectively. Also, the activity, negative = inhibition in assay [3] was 0.474% [at 7.69 µM]. Further, the figures for the Potency in [4], in [7] and in assay [17] were greater than 9.22 µM, greater than 46 µM and 3.16 µM (active), respectively. Also, the Potency result in assay [5] and in assay [6] was “inactive” in each case.

With `Cc1cc(N2CCCCC2)nc2ccc(Cc3ccc4nc(N5CCCCC5)cc(C)c4c3)cc12`, the activity change, negative = inhibition was -0.0465% [at 7.69 µM] in [1], -1.68% [at 7.69 µM] in assay [2] and 13.5% [at 11.4 µM] in assay [5]. The activity, negative = inhibition in [3] is 8.27% [at 7.69 µM]. The values for the Potency in assay [4] and in assay [7] were greater than 46 µM and greater than 9.22 µM, respectively.

Turning to `O=C1CCC(=O)N1CNc1ccccn1`, the values for the activity change, negative = inhibition in assay [1] and in assay [2] were 10.7% and -7.64%, respectively. Besides, in assay [3], the activity, negative = inhibition was 15.6%. Moreover, the Potency in assay [4] is greater than 20.6 µM.

Regarding `NC(=S)c1ccc[n+]([C@@H]2O[C@@H](COP(=O)([O-])OP(=O)(O)OC[C@@H]3O[C@@H](n4cnc5c(N)ncnc54)[C@@H](OP(=O)(O)O)[C@H]3O)[C@@H](O)[C@H]2O)c1`, the activity change, negative = inhibition in assay [1] was 5.32% [at 38 µM]; in [2], -7.28% [at 38 µM]. Besides, the activity, negative = inhibition in [3] is 1.28% [at 38 µM]. The Potency in assay [4] and in [7] was greater than 46 µM each time. Further, the Potency result in assay [5], in assay [6], in assay [16], in assay [10], in [11] and in assay [12] was “inactive” throughout. Besides, the compound was called inactive in assay [8], in assay [13], in assay [14] and in assay [15].

For `CN1C[C@@H](C(=O)N[C@]2(C)O[C@]3(O)[C@H]4CCCN4C(=O)[C@H](Cc4ccccc4)N3C2=O)C[C@H]2c3cccc4[nH]cc(c34)C[C@@H]21`, the activity change, negative = inhibition in assay [1] is -19.9% [at 38 µM]; in assay [2], -15.6% [at 38 µM]. For the same compound, the activity, negative = inhibition in assay [3] was -18.4% [at 38 µM]. Also, the Potency in [4] and in assay [7] was greater than 46 µM throughout. Besides, the Potency entry in [5], in assay [6], in assay [10] and in [12] was “inactive” throughout. Further, the call in [8], in [13], in assay [14] and in [15] was inactive.

Regarding `N/C(=N\c1nc2ccccc2o1)NC(=O)c1ccccc1NC(=O)c1ccccc1`, the activity change, negative = inhibition in [1] was 14.1%; in assay [2], -14.2%. Besides, in [3], the activity, negative = inhibition was -27.8%. Besides, in assay [4], the Potency is greater than 20.6 µM.

`CCCCC[C@H](O)CCCC(=O)O`: the activity change, negative = inhibition in [1] was -0.599% [at 38 µM]; in assay [2] it was -3.23% [at 38 µM]. Moreover, the activity, negative = inhibition in [3] is -28.6% [at 38 µM]. Also, the Potency in assay [4] is greater than 46 µM; in [7] it was greater than 46 µM; in [9] it was 5.01 µM (active). In addition, the Potency result in [5], in [10], in assay [11] and in [12] was “inactive” throughout. In addition, the result in assay [8], in assay [13], in assay [14] and in assay [15] was inactive.

On to `CCOC(=O)c1[nH]c2ccccc2c1NC(=O)CN(C)C`, for which the activity change, negative = inhibition in assay [1] was 1.77%; in [2], -6.47%. Also, in [3], the activity, negative = inhibition is 1.63%. In addition, the Potency in [4] was greater than 20.6 µM.
